{"source": "paper PMC5540273", "about": "(PLoS ONE, 2017);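 also: KINOMEscan kinase panel screen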"}
{"test_system": "T1, MRCKB", "T1 construct": "gene CDC42BPB", "settings": "concentration: 1 μM, replicates: in singlicate; n = 1", "units": {"%Inh": "%"}}
{"smiles": "c1ccc(-c2ccnc3[nH]ccc23)cc1", "note": "[SB-693578]", "%Inh": 0}
{"smiles": "COc1ccc(Nc2nccc(N3CCC(NC(=O)C(C)c4ccc(Cl)cc4)C3)n2)cc1", "note": "(centres unmarked) [GSK1379735]", "%Inh": 2}
{"smiles": "Nc1nccc(-c2c(-c3ccc(F)cc3)ncn2C2CCN(Cc3ccccc3)CC2)n1", "note": "[SB-219980]", "%Inh": 20}
{"smiles": "Cl.Cl.Cl.N#Cc1ccc(CCNc2nccc(-c3cccc(CN4CCNCC4)c3)n2)cc1", "note": "[GSK2137462]", "%Inh": 19}
{"smiles": "Cc1cccc2c(-c3ccncn3)c(-c3ccc(F)cc3)nn12", "note": "[GW515532]", "%Inh": 0}
{"smiles": "O=C(Nc1n[nH]c2nc(-c3cccs3)c(Br)cc12)C1CC1", "note": "[SB-735297]", "%Inh": 0}
{"smiles": "CC(=O)c1c(C)c2cnc(Nc3ccn(C)n3)nc2n(C2CCCC2)c1=O", "%Inh": 5}
{"smiles": "COc1cccc(NC(=O)Nc2ccc(C)c(-c3ccc(C(=O)Nc4ccncc4)cc3)c2)c1", "note": "[GSK1398474]", "%Inh": 3}
{"smiles": "CCc1ccc(-c2ccc3c(c2)-c2n[nH]cc2S(=O)(=O)N3C)cc1", "%Inh": 6}
{"smiles": "CNc1nc(-c2ccc3c(N)n[nH]c3c2)cc(N2C[C@@H](C(=O)Nc3ccccc3)CC[C@H]2C)n1", "note": "[GSK2298859]", "%Inh": 0}
{"smiles": "COc1cccc(C2=C(Nc3cc(Cl)c(O)c(Cl)c3)C(=O)NC2=O)c1", "note": "[SB-390767]", "%Inh": 3}
{"smiles": "Cn1cncc1C(=O)NC1CCN(c2ccnc(Nc3ccc(F)cc3)n2)C1", "note": "(centres unmarked) [GSK1379717]", "%Inh": 0}
{"smiles": "Fc1ccc(-c2nc3n(c2-c2ccncc2)CCS3)cc1", "note": "[GI98581]", "%Inh": 25}
{"smiles": "CS(=O)(=O)CCNCc1nc(-c2ccc3ncnc(Nc4ccc(OCc5ccccc5)c(Cl)c4)c3c2)cs1.Cl", "note": "[GW582764]", "%Inh": 0}
